From PubChem BioAssay come the findings set out here.

Molecules are shown by their SMILES.

For this test, the system named is Fibrinogen (Alexa647-labelled). Nature of the test: fibrinogen binders on compound microarrays, profiling panel, artefact control for SMM control-protein annotation, biochemical, small-molecule microarray, 635/667 nm fluorescence (AID 1131).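 Also: z-score merges 667 nm fluorescence with per-spot signal-to-noise over triplicate slides.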 The following applies: fibrinogen-A647 binding fluorescence, higher = more signal.
Molecule `Cc1ccc(S[C@]2(C(=O)NCC(F)(F)F)CC(=O)N(Cc3ccccc3)[C@@H]2c2ccc(CO)cc2)cc1` displayed a composite z-score of -1.16. Consider `O=C1O[C@@H](c2ccccc2)[C@@H](c2ccccc2)N2[C@@H](c3ccccc3OCCO)[C@]3(C(=O)Nc4ccccc43)[C@@H](C(=O)NC[C@H](O)c3ccccc3)[C@H]12`, for which the composite z-score was -0.0424. With `COc1ccc([Si](C)(C)[C@@H]2[C@@H](CC(=O)N3CCC[C@H]3CO)O[C@]3(C(=O)N(Cc4ccc(N5C(=O)c6cccc7cccc5c67)cc4)c4ccccc43)[C@H]2C)cc1`, the composite z-score was 0.759. In the case of `O=C1NC(=O)C2C1C=CC(C(O)c1ccc(Br)cc1)N2Nc1ccccn1` (stereo not given) it was 0.995; in that of `O=C1C2C=CC(C(O)c3cc(C(F)(F)F)cc(C(F)(F)F)c3)N(Nc3ccc([N+](=O)[O-])cc3)C2C(=O)N1c1ccccc1` (stereo not given), 1.02; in that of `O=C1O[C@@H](c2ccccc2)[C@@H](c2ccccc2)N2[C@@H](c3ccccc3OCCO)[C@]3(C(=O)Nc4ccc(C#CCCO)cc43)[C@@H](C(=O)Nc3nc4ccccc4s3)[C@H]12`, 0.956.

On to `COc1ccccc1CN1C(=O)c2ccccc2[C@](Cc2ccccc2I)(C(=O)NC(C)C)[C@@H]1c1ccc(CO)cc1`, for which the composite z-score is 0.983.

`COC(=O)C(CC#Cc1ccc2c(c1)[C@]1(C(=O)N2)[C@H](C(=O)O)[C@H]2C(=O)O[C@H](c3ccccc3)[C@H](c3ccccc3)N2[C@@H]1c1ccccc1OCCO)C(=O)OC` registered a composite z-score of 0.95. With `CC(C)NC(=O)[C@@]1(C)c2ccccc2C(=O)N(C(C)C)[C@H]1c1ccc(CO)cc1`, the composite z-score was -0.66. `NCCCCCCNC(=O)[C@@H]1C[C@@H]2C(=O)N3CCC[C@H]3C(=O)N2[C@@H]1c1ccc(O)cc1` showed a composite z-score of 0.578.

For `CC(C)C(O)C1C=CC2C(=O)N(C)C(=O)C2N1Nc1ccccc1` (stereo not given), the composite z-score worked out at 0.78. On to `C=CC[C@]12N=C(c3ccc(OCCCO)cc3)O[C@H]1c1ccccc1N(C)C2=O`, for which the composite z-score was found to be 0.325. Then `CC(C)(C)OC(=O)CC[C@]1(C(=O)O)N=C(c2ccc(OCCCO)cc2)O[C@H]1c1ccccc1CN=[N+]=[N-]`, with -0.0709; and `COc1ccc(NN2C(C(O)c3ccco3)C=CC3C(=O)N(C4CCCCC4)C(=O)C32)cc1` (stereo not given), with 0.936; and `CCOC(=O)[C@H]1C/C=C/C[C@H](C(=O)OCC)C(=O)O[C@H]2[C@@H](OC)O[C@H](CO)[C@@H](OC(=O)CCc3ccccc3)[C@@H]2OC1=O`, with 0.0772. In the case of `COCCOC(=O)N1C(=O)[C@@]2(c3cc(C#CCNC(N)=O)ccc31)[C@H](C(=O)N1CCCCCCC1)[C@H]1C(=O)O[C@H](c3ccccc3)[C@H](c3ccccc3)N1[C@@H]2c1ccc(O)cc1` it was 0.391; in that of `O=C1c2ccccc2[C@](Cc2ccccc2I)(C(=O)NCc2ccccc2)[C@H](c2ccc(CO)cc2)N1C1CCCCC1`, 0.945; in that of `C=CCOC(=O)[C@H]1[C@@H]2C(=O)O[C@@H](c3ccccc3)[C@@H](c3ccccc3)N2[C@@H](c2ccc(OCCOC(=O)[C@H]3C[C@H]4C(=O)N[C@@H](Cc5ccccc5)C(=O)N4[C@H]3c3ccc(O)cc3)cc2)[C@]12C(=O)Nc1ccc(I)cc12`, 0.565. For the molecule `COCCCNC(=O)[C@@]1(Sc2ccc(C)cc2)CC(=O)N(Cc2cc(C(F)(F)F)cc(C(F)(F)F)c2)[C@@H]1c1ccc(CO)cc1`, the composite z-score came out at 0.248.

Regarding `C=CCN1C(=O)[C@@]2(CCC(=O)OC(C)(C)C)N=C(c3ccc(OCCCO)cc3)O[C@H]2c2ccccc21`, the composite z-score stood at 0.652.

With `C=CCNC(=O)[C@@H]1[C@H]2C(=O)O[C@H](c3ccccc3)[C@H](c3ccccc3)N2[C@H](c2ccccc2OCCO)[C@@]12C(=O)N(C(=O)OCCOC)c1ccc(C#CC3=CCCCC3)cc12`, the composite z-score turned out to be 0.682. `COc1ccc(C(O)C2C=CC3C(=O)N(c4ccccc4)C(=O)C3N2Nc2ccc(C#N)cc2)c2ccccc12` (stereo not given) gave a composite z-score of 0.979. `COCCOC(=O)N1C(=O)[C@@]2(c3cc(C#CC4(O)CCCCCC4)ccc31)[C@H](c1ccccc1OCCO)N1[C@H](c3ccccc3)[C@H](c3ccccc3)OC(=O)[C@H]1[C@@H]2C(N)=O` showed a composite z-score of 0.872. `C[C@]1(C(=O)NC2CC2)c2ccccc2C(=O)N(Cc2ccc(OC(F)(F)F)cc2)[C@H]1c1ccc(CO)cc1` came in with a composite z-score of -0.796. In turn, `C#CCNC(=O)[C@H](Cc1ccccc1)NC(=O)[C@@H](N=[N+]=[N-])C(C)C` yielded a composite z-score of 0.694. In turn, `CC(C)(C)OC(=O)CC[C@]1(C(=O)NCCN2CCOCC2)N=C(c2ccc(OCCCO)cc2)O[C@H]1c1ccccc1` yielded a composite z-score of 0.955. In the case of `[N-]=[N+]=NCc1ccccc1C[C@]1(C(=O)NCC(O)CO)N=C(c2ccc(OCCCO)cc2)O[C@H]1c1ccccc1CN=[N+]=[N-]` (stereo not given in full) it was 0.973; in that of `COc1cc2c(cc1OC)CN(C(=O)[C@@H]1[C@H]3C(=O)O[C@H](c4ccccc4)[C@H](c4ccccc4)N3[C@H](c3ccccc3OCCO)[C@@]13C(=O)Nc1ccc(C#CC4(O)CCCCCC4)cc13)CC2`, 0.787; in that of `C[C@@H](OCc1ccccc1)C1NC(=O)[C@@]23C(=O)N[C@@H](Cc4ccccc4)C2[C@H](C)[C@@]2(C)O[C@H]2C3/C=C/C/C=C\CNC(=O)CNC1=O` (stereo not given in full), -2.57. `COCCCNC(=O)[C@]1(CCC(=O)OC(C)(C)C)N=C(c2ccc(OCCCO)cc2)O[C@@H]1c1ccccc1` came in with a composite z-score of 0.272. As to `CN(C)C(=O)[C@@]1(Cc2ccccc2N=[N+]=[N-])COC(c2ccc(OCCCO)cc2)=N1`, the composite z-score stood at 1. In the case of `CCCc1cccc(=O)o1` it was 0.915; in that of `CC(C)C[C@@H]1NC(=O)[C@H]2C[C@@H](C(=O)NCCCCCC[N+](C)(C)C)[C@@H](c3cccc(OCCO)c3)N2C1=O`, -1.08; in that of `[N-]=[N+]=Nc1ccccc1C[C@]1(C(=O)NCc2ccccc2)N=C(c2ccc(OCCCO)cc2)O[C@H]1c1ccccc1`, 0.998. Turning to `C[C@@H]1ON(c2ccc(C(=O)OC(C)(C)C)cc2)[C@H](c2ccc(Br)cc2)[C@H]1C(=O)N1C(=O)OC[C@H]1Cc1ccccc1`, the composite z-score was 0.97.
